Laboratory results as given in the supplement of paper PMC8728848.
The full list was thinned out, with the strongest signals kept by preference.

Assays:
Assay in all cases: glycan array binding signal (z-score within array); higher = stronger binding
[1] = test system: Neu5Gc(a2-3)Gal(b1-4)Glc; conditions: glycan notation: IUPAC condensed, linker removed
Procedure, shortened: (§1)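 Glycan array binding is given as a within-array Z-score, which can be read as non-binding when negative. The arrays, 3228 of them, came from the Consortium for Functional Glycomics database and were retained only where the protein sequence was available. Z-scores were averaged across arrays of the same protein sequence at different concentrations or buffers and across linkers.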

[2] = test system: Neu5Gc(a2-8)Neu5Gc(a2-3)Gal(b1-4)GlcNAc; conditions: glycan notation: IUPAC condensed, linker removed; mutation: R125K
Procedure, shortened: as §1

[3] = test system: Neu5Gc(a2-6)GalNAc; conditions: glycan notation: IUPAC condensed, linker removed
Procedure, shortened: as §1

[4] = test system: Neu5Gc(a2-3)Gal(b1-4)[Fuc(a1-3)]GlcNAc; conditions: glycan notation: IUPAC condensed, linker removed
Procedure, shortened: as §1

[5] = test system: Neu5Gc(b2-6)Gal(b1-4)GlcNAc; conditions: glycan notation: IUPAC condensed, linker removed
Procedure, shortened: as §1

Chain of PILRb (Mus musculus), Q2YSF2 (Q2YSF2 entry or part of it): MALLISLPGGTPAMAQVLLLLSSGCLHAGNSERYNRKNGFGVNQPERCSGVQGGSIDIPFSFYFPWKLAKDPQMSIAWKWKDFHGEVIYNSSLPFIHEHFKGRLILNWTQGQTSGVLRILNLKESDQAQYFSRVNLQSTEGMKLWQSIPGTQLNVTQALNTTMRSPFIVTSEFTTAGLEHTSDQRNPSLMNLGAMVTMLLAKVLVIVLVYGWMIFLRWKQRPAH
Chain of SRLC (Mus musculus), Q8VIF6 (Q8VIF6 other isoform, or with tags, fused parts or gaps): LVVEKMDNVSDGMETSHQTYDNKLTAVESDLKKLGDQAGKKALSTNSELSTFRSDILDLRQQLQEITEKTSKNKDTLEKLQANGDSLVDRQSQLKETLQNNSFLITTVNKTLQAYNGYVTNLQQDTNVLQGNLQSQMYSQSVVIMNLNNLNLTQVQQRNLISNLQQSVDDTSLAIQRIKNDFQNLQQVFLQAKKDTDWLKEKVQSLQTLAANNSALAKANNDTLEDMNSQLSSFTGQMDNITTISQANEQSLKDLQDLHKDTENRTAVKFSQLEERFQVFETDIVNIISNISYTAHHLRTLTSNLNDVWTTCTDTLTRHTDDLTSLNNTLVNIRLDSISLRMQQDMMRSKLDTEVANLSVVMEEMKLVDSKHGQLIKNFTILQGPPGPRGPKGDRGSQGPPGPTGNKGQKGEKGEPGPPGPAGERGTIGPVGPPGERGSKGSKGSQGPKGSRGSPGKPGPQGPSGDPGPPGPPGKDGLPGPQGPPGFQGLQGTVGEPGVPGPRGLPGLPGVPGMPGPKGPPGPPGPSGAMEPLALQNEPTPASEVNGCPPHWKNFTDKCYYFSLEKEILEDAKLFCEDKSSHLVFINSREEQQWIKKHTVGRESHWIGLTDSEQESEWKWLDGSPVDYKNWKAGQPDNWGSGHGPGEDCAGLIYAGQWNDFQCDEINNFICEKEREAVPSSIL
Chain of C3b (Homo sapiens), P01024 (P01024 23-667): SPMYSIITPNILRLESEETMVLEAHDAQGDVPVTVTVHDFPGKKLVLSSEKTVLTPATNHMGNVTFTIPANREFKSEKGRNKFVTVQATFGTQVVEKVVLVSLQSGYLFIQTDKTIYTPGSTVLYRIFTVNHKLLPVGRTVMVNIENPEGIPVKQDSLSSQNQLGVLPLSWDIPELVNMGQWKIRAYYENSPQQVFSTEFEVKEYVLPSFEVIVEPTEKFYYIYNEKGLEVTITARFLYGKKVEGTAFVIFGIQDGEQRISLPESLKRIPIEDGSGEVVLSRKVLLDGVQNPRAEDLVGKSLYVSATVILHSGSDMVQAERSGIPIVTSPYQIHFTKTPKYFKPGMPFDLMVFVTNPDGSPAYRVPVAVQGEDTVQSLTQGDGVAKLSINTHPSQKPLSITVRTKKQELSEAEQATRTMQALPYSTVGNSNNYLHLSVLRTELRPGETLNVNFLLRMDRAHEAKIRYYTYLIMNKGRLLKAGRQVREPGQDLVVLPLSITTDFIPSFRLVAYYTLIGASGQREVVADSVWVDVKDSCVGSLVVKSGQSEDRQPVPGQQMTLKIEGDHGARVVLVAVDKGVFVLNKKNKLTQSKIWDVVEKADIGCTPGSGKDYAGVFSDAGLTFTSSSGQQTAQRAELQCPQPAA
Chain of Aggrecan (Rattus norvegicus), NP_071526 (chain, as listed by the source): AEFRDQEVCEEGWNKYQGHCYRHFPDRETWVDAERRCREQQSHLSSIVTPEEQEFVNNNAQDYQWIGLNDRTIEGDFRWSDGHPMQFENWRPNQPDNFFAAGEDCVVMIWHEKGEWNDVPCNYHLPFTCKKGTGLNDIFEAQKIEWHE
Chain of 6RG (Lolium perenne) (chain, as listed by the source): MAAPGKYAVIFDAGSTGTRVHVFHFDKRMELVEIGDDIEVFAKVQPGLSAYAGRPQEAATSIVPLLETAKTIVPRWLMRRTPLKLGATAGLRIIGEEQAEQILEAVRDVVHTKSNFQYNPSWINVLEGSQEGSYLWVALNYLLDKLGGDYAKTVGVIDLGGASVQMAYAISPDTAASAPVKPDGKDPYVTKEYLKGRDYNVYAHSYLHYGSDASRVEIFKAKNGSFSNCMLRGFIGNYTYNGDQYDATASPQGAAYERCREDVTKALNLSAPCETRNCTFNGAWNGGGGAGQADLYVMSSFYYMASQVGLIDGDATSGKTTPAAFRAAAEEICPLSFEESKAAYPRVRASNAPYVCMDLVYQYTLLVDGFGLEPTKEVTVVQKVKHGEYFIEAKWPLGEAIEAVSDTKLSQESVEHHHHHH

Question: What does the source list for Siglec-8 (Homo sapiens), Q9NYZ4?
Answer: glycan array binding signal (z-score) [1]: -0.088; glycan array binding signal (z-score) [2]: -0.526

Question: For SRLC (Mus musculus), Q8VIF6, which “glycan array binding signal (z-score)” value [1] is on record?
Answer: -0.188

Question: Which “glycan array binding signal (z-score)” value [3] does the source give for 6RG (Lolium perenne) here?
Answer: -0.128

Question: Which “glycan array binding signal (z-score)” value [4] does the source give for Aggrecan (Rattus norvegicus), NP_071526 here?
Answer: -0.152

Question: For PILRb (Mus musculus), Q2YSF2, which “glycan array binding signal (z-score)” value [5] is on record?
Answer: -0.093

Question: With C3b (Homo sapiens), P01024 as the substance, how does the “glycan array binding signal (z-score)” value [3] read?
Answer: -0.982
